Assay results: PubChem BioAssay
For part of these data: Results with a measured potency or affinity are listed apart. Active and inactive are the calls of the source. Unless noted, no rule for the calls is given here.

Key:
[1] = antimalarial activity against Dd2 strain (AID 2302;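 active = growth inhibition above 50% at the single 2 µM test dose, taken to imply half-maximal potency below 2 µM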;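 also: 0% = DMSO untreated growth and 100% = chloroquine plus artemisinin killed control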); conditions: P. falciparum Dd2 in RBCs, LDH growth readout, 72 h; at 2 µM; active compounds read high
[2] = human hepatoma cell viability loss – ATP luminescence, cytotoxicity control for P. falciparum antimalarial project, primary screen (AID 2303;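 active = inhibition above 50%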;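 also: 0% = DMSO wells and 100% = digitonin-killed cells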); conditions: HepG2 viability, 24-48 h, at 10 µM, active compounds read high
[3] = biological target: L-lactate dehydrogenase (Plasmodium falciparum (isolate CDC / Honduras)) (UniProt Q27743); experiment: PfLDH activity inhibition – cell lysate, 3D7 strain, counter-screen for P. falciparum growth inhibition project (AID 2304);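 also: 0% = vehicle and 100% = reference inhibitor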; conditions: P. falciparum 3D7 crude extract, LDH APAD/NBT absorbance; at 2 µM; active compounds read high
L-lactate dehydrogenase (Plasmodium falciparum (isolate CDC / Honduras)), sequence (Q27743 whole entry, looked up): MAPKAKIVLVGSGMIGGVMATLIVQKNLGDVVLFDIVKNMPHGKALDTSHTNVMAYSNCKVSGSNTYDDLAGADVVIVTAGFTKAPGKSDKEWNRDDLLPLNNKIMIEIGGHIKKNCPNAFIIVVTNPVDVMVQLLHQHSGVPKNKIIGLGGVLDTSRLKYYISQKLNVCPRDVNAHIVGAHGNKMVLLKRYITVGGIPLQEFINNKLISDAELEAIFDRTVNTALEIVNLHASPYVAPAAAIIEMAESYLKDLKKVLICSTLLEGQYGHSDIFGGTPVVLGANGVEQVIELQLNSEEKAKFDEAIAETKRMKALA

[4] = inhibition of 3D7 malaria parasite growth – strain 3D7 (AID 2306);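 also: 0% = DMSO wells and 100% = chloroquine plus artemisinin control wells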; conditions: P. falciparum 3D7 erythrocytic growth, LDH absorbance, 72 h; at 2 µM; active compounds read high
[5] = biological target: Calcium-dependent protein kinase 1 (Plasmodium falciparum (isolate 3D7)) (UniProt P62344); experiment: PfCDPK1 kinase inhibitors, biochemical, TCAMS library (AID 1159585; cut-off not given, nearly all actives have IC50 up to about 0.98 µM;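 also: inhibitors leave more ATP so luminescence rises with inhibition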); conditions: recombinant PfCDPK1, Kinase-Glo ATP depletion luminescence
Calcium-dependent protein kinase 1 (Plasmodium falciparum (isolate 3D7)), sequence (P62344 whole entry, looked up): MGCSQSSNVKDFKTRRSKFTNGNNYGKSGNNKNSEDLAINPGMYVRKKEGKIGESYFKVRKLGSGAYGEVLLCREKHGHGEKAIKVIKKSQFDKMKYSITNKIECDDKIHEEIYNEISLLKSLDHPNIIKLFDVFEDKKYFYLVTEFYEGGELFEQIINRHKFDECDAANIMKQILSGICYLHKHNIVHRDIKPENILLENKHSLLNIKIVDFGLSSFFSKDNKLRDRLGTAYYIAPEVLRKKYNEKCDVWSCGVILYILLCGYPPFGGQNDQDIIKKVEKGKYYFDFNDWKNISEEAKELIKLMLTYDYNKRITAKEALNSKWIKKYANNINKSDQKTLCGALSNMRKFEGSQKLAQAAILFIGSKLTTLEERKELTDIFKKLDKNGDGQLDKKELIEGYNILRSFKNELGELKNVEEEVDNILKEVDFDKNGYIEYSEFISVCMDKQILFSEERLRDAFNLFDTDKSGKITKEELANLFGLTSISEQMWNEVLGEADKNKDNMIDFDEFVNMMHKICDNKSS

[6] = biological target: Plasmodium falciparum protein kinase 6 (PK6, PF3D7_1337100) (UniProt Q8IDW1); experiment: PfPK6 kinase inhibitors, biochemical, TCAMS library (AID 1159586); conditions: recombinant PfPK6, Kinase-Glo ATP depletion luminescence
Plasmodium falciparum protein kinase 6 (PK6, PF3D7_1337100), sequence (Q8IDW1 1-305): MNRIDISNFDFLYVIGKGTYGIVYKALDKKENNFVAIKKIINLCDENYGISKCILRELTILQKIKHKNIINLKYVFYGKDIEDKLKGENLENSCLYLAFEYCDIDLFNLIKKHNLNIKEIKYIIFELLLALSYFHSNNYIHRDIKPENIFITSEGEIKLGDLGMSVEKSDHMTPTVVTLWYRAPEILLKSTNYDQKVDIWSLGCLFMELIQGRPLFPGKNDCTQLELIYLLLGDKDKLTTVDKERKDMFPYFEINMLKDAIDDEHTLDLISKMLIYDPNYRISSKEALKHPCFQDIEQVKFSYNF

[7] = biological target: Protein kinase 7 (PK7), Plasmodium falciparum 3D7 (PF3D7_0213400) (UniProt Q7YTF7); experiment: inhibition of Plasmodium PK7 catalytic activity – biochemical, TCAMS antimalarial set, Kinase-Glo luminescence (AID 1159587); conditions: recombinant PfPK7, Kinase-Glo ATP depletion luminescence
Protein kinase 7 (PK7), Plasmodium falciparum 3D7 (PF3D7_0213400), sequence (Q7YTF7 1-343): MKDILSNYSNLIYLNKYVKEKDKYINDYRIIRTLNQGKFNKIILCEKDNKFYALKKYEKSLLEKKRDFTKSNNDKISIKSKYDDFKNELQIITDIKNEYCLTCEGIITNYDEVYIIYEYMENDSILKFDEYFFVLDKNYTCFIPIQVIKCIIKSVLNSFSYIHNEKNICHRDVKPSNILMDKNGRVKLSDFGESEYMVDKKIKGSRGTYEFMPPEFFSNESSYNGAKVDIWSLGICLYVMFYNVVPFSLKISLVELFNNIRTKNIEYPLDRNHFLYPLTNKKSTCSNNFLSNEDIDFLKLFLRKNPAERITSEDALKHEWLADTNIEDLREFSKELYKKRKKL

[8] = biological target: Calcium-dependent protein kinase 4 (Plasmodium falciparum (isolate 3D7)) (UniProt Q8IBS5); experiment: PfCDPK4 kinase inhibitors, biochemical, TCAMS library (AID 1159588; cut-off not given, nearly all actives have IC50 up to about 0.91 µM); conditions: recombinant PfCDPK4, Kinase-Glo ATP depletion luminescence
Calcium-dependent protein kinase 4 (Plasmodium falciparum (isolate 3D7)), sequence (Q8IBS5 whole entry, looked up): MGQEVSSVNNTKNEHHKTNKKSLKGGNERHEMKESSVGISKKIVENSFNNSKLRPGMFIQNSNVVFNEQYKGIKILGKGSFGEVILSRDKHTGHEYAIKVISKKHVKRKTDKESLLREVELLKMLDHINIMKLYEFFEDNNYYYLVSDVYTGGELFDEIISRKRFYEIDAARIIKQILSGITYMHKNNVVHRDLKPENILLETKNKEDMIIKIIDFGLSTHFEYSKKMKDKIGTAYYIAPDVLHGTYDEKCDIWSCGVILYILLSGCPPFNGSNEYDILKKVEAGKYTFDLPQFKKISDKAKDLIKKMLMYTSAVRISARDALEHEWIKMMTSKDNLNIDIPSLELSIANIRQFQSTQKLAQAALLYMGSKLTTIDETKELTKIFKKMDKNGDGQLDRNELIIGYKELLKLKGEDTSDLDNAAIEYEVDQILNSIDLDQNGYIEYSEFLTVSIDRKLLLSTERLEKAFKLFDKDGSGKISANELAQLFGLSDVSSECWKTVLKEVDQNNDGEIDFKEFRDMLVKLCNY

CN1CCCN(Cc2cccc(-c3cccc(NC(=O)c4ccc(Cl)cc4)c3)c2)CC1
active: growth inhibition [4] 100%
inactive: growth inhibition [1] 44% | inhibition [2] 35% | inhibition [3] 2% | outcome [5] | outcome [6] | outcome [7] | outcome [8]

CC1CCCCN1CCCNc1nc(NCc2ccccc2)c2ccccc2n1 (stereo not drawn)
active: growth inhibition [4] 95%
inactive: growth inhibition [1] 14% | inhibition [2] 24% | inhibition [3] 0% | outcome [5] | outcome [6] | outcome [7] | outcome [8]

Fc1ccc(-c2cc(NCCCn3ccnc3)nc(-c3cccnc3)n2)cc1
active: growth inhibition [1] 70% | growth inhibition [4] 99%
inactive: inhibition [2] 11% | inhibition [3] 0% | outcome [5] | outcome [6] | outcome [7] | outcome [8]

Cc1c(CNCCN2CCCCC2)c(C(=O)O)c(C)n1Cc1ccc(Cl)cc1
inactive: inhibition [2] 4% | inhibition [3] -6% | outcome [5] | outcome [6] | outcome [7] | outcome [8]
active: growth inhibition [1] 93% | growth inhibition [4] 97%

FC(F)(F)c1ccc2nccc(NN=Cc3ccccc3Cl)c2c1
inactive: inhibition [2] -6% | inhibition [3] 5% | outcome [5] | outcome [6] | outcome [7] | outcome [8]
active: growth inhibition [1] 83% | growth inhibition [4] 101%

O=C(Nc1cccc(-c2cccc(CN3CCCC3)c2)c1)c1ccc(Cl)cc1
inactive: growth inhibition [1] 32% | inhibition [3] 0% | outcome [5] | outcome [6] | outcome [7] | outcome [8]
active: inhibition [2] 50% | growth inhibition [4] 93%

COc1ccc(CCN(C)CCc2ccc(NC(=O)c3cccc4c(=O)c5ccccc5sc34)cc2)cc1
inactive: growth inhibition [1] 33% | inhibition [2] 24% | inhibition [3] -2% | outcome [5] | outcome [6] | outcome [7] | outcome [8]
active: growth inhibition [4] 95%

CC(C)Cn1c(Sc2ccc(C#N)c([N+](=O)[O-])c2)nnc1-c1ccccc1Cl
active: growth inhibition [4] 93%
inactive: growth inhibition [1] 46% | inhibition [2] 18% | inhibition [3] 2% | outcome [5] | outcome [6] | outcome [7] | outcome [8]

CCN(CCO)CCc1cccc(Nc2nccc(-c3c(-c4ccc(NC(=O)C(C)(C)C)cc4)nn4ccccc34)n2)c1
active: growth inhibition [1] 96% | inhibition [2] 62% | growth inhibition [4] 101%
inactive: inhibition [3] 4% | outcome [5] | outcome [6] | outcome [7] | outcome [8]

CCCC(=O)c1cnc2c(OCCCc3cnc[nH]3)cccc2c1Nc1c(C)cccc1C
active: growth inhibition [4] 98%
inactive: growth inhibition [1] 14% | inhibition [2] 20% | inhibition [3] 3% | outcome [5] | outcome [6] | outcome [7] | outcome [8]

CC(=O)Nc1cccc(-c2cnc(N)c3cc(-c4ccc5c(c4)OCO5)ccc23)c1
active: growth inhibition [1] 93% | inhibition [2] 100% | growth inhibition [4] 99%
inactive: inhibition [3] -4% | outcome [5] | outcome [6] | outcome [7] | outcome [8]

CCn1c(-c2nonc2N)nc2c(C#CC(C)(C)O)ncc(OCCNCCc3ccc(OC)cc3)c21
inactive: growth inhibition [1] 44% | inhibition [2] 4% | inhibition [3] -7% | outcome [5] | outcome [6] | outcome [7] | outcome [8]
active: growth inhibition [4] 91%

COc1cc2nc(N(C)C)nc(Nc3ccc4c(cnn4Cc4ccccc4)c3)c2cc1OC
inactive: inhibition [3] -4% | outcome [5] | outcome [6] | outcome [7] | outcome [8]
active: growth inhibition [1] 102% | inhibition [2] 90% | growth inhibition [4] 100%

Cc1nnsc1C(=O)Nc1cccc(-c2ccc(-c3nc4c(C)cccc4[nH]3)s2)c1
inactive: growth inhibition [1] 44% | inhibition [2] 46% | inhibition [3] 4% | outcome [5] | outcome [6] | outcome [7] | outcome [8]
active: growth inhibition [4] 100%

CCCCCC1c2[nH]c3ccccc3c2CCN1C(=O)OCc1ccccc1 (stereo not drawn)
inactive: inhibition [2] 3% | inhibition [3] -3% | outcome [5] | outcome [6] | outcome [7] | outcome [8]
active: growth inhibition [1] 68% | growth inhibition [4] 93%

CCCCOc1c(CNCCCCCCNCc2ccc3ccccc3c2OCCCC)ccc2ccccc12
inactive: inhibition [3] 7% | outcome [5] | outcome [6] | outcome [7] | outcome [8]
active: growth inhibition [1] 89% | inhibition [2] 99% | growth inhibition [4] 96%

CO/C(=C\C=C\c1cc2cc(Cl)c(Cl)cc2[nH]1)C(=O)NC1C[C@H]2CC[C@@H](C1)N2C (stereo partly drawn)
active: growth inhibition [4] 88%
inactive: growth inhibition [1] 23% | inhibition [2] 46% | inhibition [3] -4% | outcome [5] | outcome [6] | outcome [7] | outcome [8]

Fc1ccc2nc(-c3ccc(-c4ccc(CNCCc5ccncc5)cc4)s3)[nH]c2c1
inactive: inhibition [2] 34% | inhibition [3] -3% | outcome [5] | outcome [6] | outcome [7] | outcome [8]
active: growth inhibition [1] 100% | growth inhibition [4] 99%

CCC(Cc1cnc2nc(N)nc(N)c2n1)c1ccc(C(=O)N[C@@H](CCC(=O)O)C(=O)O)cc1 (stereo partly drawn)
active: growth inhibition [1] 98% | inhibition [2] 64% | growth inhibition [4] 93%
inactive: inhibition [3] -2% | outcome [5] | outcome [6] | outcome [7] | outcome [8]

COc1cc(NC(=O)CCCCCCCN2CCN(C)CC2)c2ncccc2c1
active: growth inhibition [1] 83% | growth inhibition [4] 95%
inactive: inhibition [2] 2% | inhibition [3] 1% | outcome [5] | outcome [6] | outcome [7] | outcome [8]

Cc1cccc2[nH]c(-c3cccc(-c4ccc(NC(=O)CCc5cnc[nH]5)cc4)c3)nc12
inactive: inhibition [2] 3% | inhibition [3] 6% | outcome [5] | outcome [6] | outcome [7] | outcome [8]
active: growth inhibition [1] 92% | growth inhibition [4] 102%

c1ccc(Oc2ccc(Nc3ccnc4cc(-c5ccc(CN6CCNCC6)o5)ccc34)cc2)nc1
active: growth inhibition [1] 99% | growth inhibition [4] 100%
inactive: inhibition [2] 7% | inhibition [3] -1% | outcome [5] | outcome [6] | outcome [7] | outcome [8]

C=CCOC(=O)N1CCC(CNCc2ccc(-c3cccc(-c4nc5c(C)cccc5[nH]4)c3)cc2)C1 (stereo not drawn)
inactive: inhibition [2] 25% | inhibition [3] -5% | outcome [5] | outcome [6] | outcome [7] | outcome [8]
active: growth inhibition [1] 99% | growth inhibition [4] 102%

COc1cc2nc(N3CCC(CNC(=O)c4cccc5cccnc45)CC3)nc(N)c2cc1OC
active: growth inhibition [4] 99%
inactive: growth inhibition [1] 33% | inhibition [2] 34% | inhibition [3] -2% | outcome [5] | outcome [6] | outcome [7] | outcome [8]

CCOC(=O)c1ccc(NC(=O)NC2CCN(CCCCCNC(=O)/C=C/c3ccc(Cl)c(Cl)c3)C2)cc1 (stereo not drawn)
inactive: growth inhibition [1] 0% | inhibition [2] 23% | inhibition [3] -3% | outcome [5] | outcome [6] | outcome [7] | outcome [8]
active: growth inhibition [4] 98%

Cc1cc(N2CCCC2)nc(Nc2ccc(NC(=O)C(C)Oc3ccccc3)cc2)n1 (stereo not drawn)
inactive: inhibition [2] 42% | inhibition [3] -1% | outcome [5] | outcome [6] | outcome [7] | outcome [8]
active: growth inhibition [1] 58% | growth inhibition [4] 101%

COc1ccc(CC2(c3ccc(F)cc3)N=C(N)N(CCCc3cccnc3)C2=O)cc1 (stereo not drawn)
inactive: inhibition [2] 12% | inhibition [3] 0% | outcome [5] | outcome [6] | outcome [7] | outcome [8]
active: growth inhibition [1] 97% | growth inhibition [4] 98%

CCN(CC)CCN(Cc1ccc(-c2ccc(C(F)(F)F)cc2)cc1)C(=O)Cn1c(CCc2cccc(F)c2F)nc(=O)c2ccc(C)cc21
active: growth inhibition [1] 58% | growth inhibition [4] 99%
inactive: inhibition [2] 39% | inhibition [3] -2% | outcome [5] | outcome [6] | outcome [7] | outcome [8]

COC(=O)C(Cc1ccccc1)NC(=O)NC1CCN(c2ccnc(Nc3ccc(F)cc3)n2)C1 (stereo not drawn)
inactive: growth inhibition [1] 14% | inhibition [2] 0% | inhibition [3] -3% | outcome [5] | outcome [6] | outcome [7] | outcome [8]
active: growth inhibition [4] 90%

CC(C)(C)C1CC(=O)C[C@@H]2C(=O)N(C3CCCCC3)C(=O)[C@H]12 (stereo partly drawn)
inactive: growth inhibition [1] 27% | inhibition [2] -2% | inhibition [3] -2% | outcome [5] | outcome [6] | outcome [7] | outcome [8]
active: growth inhibition [4] 97%

COc1cc(OCCCCCCON2C(N)=NC(N)=NC2(C)C)cc(OC)c1OC
inactive: inhibition [2] 41% | inhibition [3] -5% | outcome [5] | outcome [6] | outcome [7] | outcome [8]
active: growth inhibition [1] 93% | growth inhibition [4] 94%

CN(C)CCN(C)Cc1ccc(-c2ccc(NC(=O)c3cccc(Cl)c3)cc2)cc1
active: growth inhibition [1] 54% | inhibition [2] 50% | growth inhibition [4] 94%
inactive: inhibition [3] 1% | outcome [5] | outcome [6] | outcome [7] | outcome [8]

Cc1cccc2[nH]c(-c3cccc(-c4ccc(NC(=O)c5cccc(C(N)=O)c5)cc4)c3)nc12
active: growth inhibition [1] 61% | growth inhibition [4] 100%
inactive: inhibition [2] 25% | inhibition [3] 4% | outcome [5] | outcome [6] | outcome [7] | outcome [8]

C[C@@H]1CCC[C@H](C)N1C[C@@H](O)CNS(=O)(=O)c1cccc(C(F)(F)F)c1
inactive: growth inhibition [1] 2% | inhibition [2] 4% | inhibition [3] -4% | outcome [5] | outcome [6] | outcome [7] | outcome [8]
active: growth inhibition [4] 99%

CC[C@H](NC(=O)c1c(CCCN2CCN(c3ccccc3)CC2)c(-c2ccccc2)nc2cc(O)ccc12)c1ccccc1
active: growth inhibition [1] 97% | growth inhibition [4] 96%
inactive: inhibition [2] 12% | inhibition [3] 6% | outcome [5] | outcome [6] | outcome [7] | outcome [8]

O=C(Nc1cccc(-c2ccc(NCCCN3CCCC3)nc2)c1)c1ccccc1
active: growth inhibition [4] 100%
inactive: growth inhibition [1] 21% | inhibition [2] 22% | inhibition [3] 4% | outcome [5] | outcome [6] | outcome [7] | outcome [8]
